# Shown are actives, neighbours in structure and some others; about 1.1% of the full set was active somewhere.
# NCOA1 inh: inhibitors of human steroid receptor coactivator 1 (SRC1). Q15788. HEK293 GAL4-SRC1 luciferase reporter, luminescence. inhibition, % at 3.6 µM. actives 0.12% (n = 360,000);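 active = inhibition above the campaign mean plus 3 SD, with each screening campaign given its own cutoff, cut at about 60% in these data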;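 also: 0% = DMSO treated cells and 100% = gossypol at 36 µM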
# SRC3 inh: inhibits human SRC3 coactivator. Q9Y6Q9. HEK293 GAL4-SRC3 luciferase reporter, luminescence. inhibition, % at 3.6 µM. actives 0.17% (n = 360,000). AID 588352;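 active = inhibition above a per-campaign cutoff, the mean of all compounds plus 3 SD, cut at about 60% in these data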;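 also: 0% = DMSO-treated cells and 100% = gossypol-treated cells at 36 µM; higher means less SRC3-driven luciferase light from the GAL4 reporter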
# LRH-1 inv ag: suppresses constitutive activity of human LRH-1; inhibition, % at 3.6 µM; actives 0.13% (n = 360,000); AID 602396; HEK293T StAR-luciferase reporter, LRH-1 transfected, 24 h; O00482;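 active = inhibition above the mean inhibition of all tested compounds plus 3 SD, cut at about 73% in these data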;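 also: 0% = DMSO wells and 100% = reporter-only cells lacking LRH-1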
# COUP-TFII inh: blocks human COUP-TFII nuclear receptor; P24468; HEK293T NGFI-A luciferase reporter, luminescence; inhibition, % at 8.6 µM; actives 0.7% (n = 370,000);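 active = inhibition above a per-plate cutoff, mean inhibition of test wells between control levels plus 3 SD, cut at about 38% in these data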;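 also: cells cotransfected with COUP-TFII expression vector driving the NGFI-A reporter; 0% = median of COUP-TF2 test wells and 100% = reporter-only cells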
# Target sequence (P24468 whole entry, looked up): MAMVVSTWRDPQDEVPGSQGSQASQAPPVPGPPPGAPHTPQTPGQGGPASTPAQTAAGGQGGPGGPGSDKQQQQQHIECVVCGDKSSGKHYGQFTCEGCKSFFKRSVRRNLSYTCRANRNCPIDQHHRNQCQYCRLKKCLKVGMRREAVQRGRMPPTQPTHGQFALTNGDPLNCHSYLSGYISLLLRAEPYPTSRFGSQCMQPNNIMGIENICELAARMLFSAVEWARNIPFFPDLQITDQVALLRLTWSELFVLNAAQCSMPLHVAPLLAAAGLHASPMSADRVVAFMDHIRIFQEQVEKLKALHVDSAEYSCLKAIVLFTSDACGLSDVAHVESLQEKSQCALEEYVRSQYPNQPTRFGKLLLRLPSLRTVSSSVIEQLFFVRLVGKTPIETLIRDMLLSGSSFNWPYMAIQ
# NCOA2 inhibitor: inhibits human steroid receptor coactivator 2; inhibition, % at 9 µM; actives 0.17% (n = 370,000); Q15596; AID 651957; HEK293 GAL4-SRC2 luciferase reporter, luminescence;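 active = inhibition above the mean inhibition of all tested compounds plus 3 SD, set per campaign, cut at about 52% in these data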;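 also: 0% = DMSO treated cells and 100% = cells given Gossypol at 36 µM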
# GalR3 antagonist: blocks the human galanin receptor 3; HEK293 GalR3-CNG cAMP membrane potential fluorescence; galR3 body fused to GalR1 C-terminus; inhibition, % at 3 µM; actives 0.44% (n = 360,000);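 active = inhibition above the screen-wide average plus 3 SD, cut at about 13% in these data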;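 also: forskolin and galanin both at EC90 stimulate the cells; cAMP rise reported by CNG channel membrane potential dye signal; 0% = forskolin plus galanin with DMSO and 100% = forskolin alone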
# VP16 Luc counter: counter-screen for COUP-TFII antagonists: inhibitors of VP16. shares compounds with COUP-TFII inh. inhibition, % at 8.5 µM. HEK293 Gal4-VP16 luciferase reporter, luminescence. actives 25% (n = 2,500). AID 687007; in the data active = inhibition above about 13%
# NR2F2 inh conf: confirmation of human COUP-TFII (NR2F2) inhibitors; shares compounds with COUP-TFII inh; HEK293 NGFI-A luciferase reporter, luminescence; inhibition, % at 8.5 µM; actives 45% (n = 2,500);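 active = mean inhibition over three repeats above a set limit taken from the earlier primary screen, cut at about 38% in these data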;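 also: 100% = cells given the luciferase reporter alone without the COUP-TF2 vector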
# * hit, by the source's call; . = not tested or not shown.
SMILES,NCOA1 inh,SRC3 inh,LRH-1 inv ag,COUP-TFII inh,NCOA2 inhibitor,GalR3 antagonist,VP16 Luc counter,NR2F2 inh conf
Cc1cc(N2CCN(S(=O)(=O)c3ccc(Cl)cc3)CC2)c2ccccc2n1,-4,11,-2,41*,17,-8,-1,14
Cc1ccc(C(=O)CN2C(=O)c3ccccc3S2(=O)=O)cc1,48,63*,13,74*,68*,4,77*,91*
CNC(=O)c1cc(Oc2ccc(NC(=O)Nc3ccc(Cl)c(C(F)(F)F)c3)cc2)ccn1,32,40,43,72*,65*,-8,15*,48*
CCc1ccc(C(=O)Nc2nc3ccccc3[nH]2)cc1,-13,4,-4,74*,68*,-6,-13,29
Cc1ccc(C)c(C(=O)c2ccccc2NC(=O)c2ccccn2)c1,8,10,2,-2,4,-10,.,.
COC1=CC(=O)c2c(ccc3ncnc(N)c23)C1=O,60,69*,72,55*,62*,-8,62*,44*
C[C@H]1[C@@H](C(=O)N2CCCC2)CC(=O)/C(=N/OCc2ccccc2)C[C@@H]1c1ccccc1,.,.,.,-2,14,.,.,.
COc1ccc(CCNC(=O)Cn2nc(C)c3c(C)n(-c4ccccc4)nc3c2=O)c(OC)c1,-6,-8,-5,12,-14,3,.,.
N=c1ccn(CC(=O)c2ccc(-c3ccccc3)cc2)cc1,32,73*,59,58*,-10,-4,13,54*
C=CCNC(=O)N1CCN(Cc2nc3ccccc3c(=O)[nH]2)CC1,.,.,.,-11,2,.,.,.
COC(=O)C[C@H]1CC[C@@H]2[C@H](COc3ccc(NC(=O)C(C)C)cc3C(=O)N2C)O1,.,.,.,-12,26,.,.,.
C[C@@H]1CCN(C2CC2)S(=O)(=O)c2c(cccc2N2CC[C@H](O)C2)O1,.,.,.,-10,-7,.,.,.
c1ccc(CNc2nc(-c3ccccn3)nc3ccccc23)cc1,-3,53,46,25,16,-10,.,.
Cc1nn(Cc2ccc(C(=O)NC(C)(C)C)o2)c(C)c1Br,17,3,10,48*,37,-5,1,34
CC(=O)Nc1ccc(SCC(=O)c2cc(C)n(-c3ccccc3F)c2C)cc1,41,52,55,67*,39,-11,35*,64*
Cc1nc(N2CCN(Cc3ccc4c(c3)OCO4)CC2)c2oc3ccccc3c2n1,-1,4,21,83*,31,-12,-5,9
COCCCNC(=O)C[C@H]1C[C@@]2(C(=O)OC)C(=C[C@H](C(C)C)O[C@@H]2C2CC2)N(CCc2ccc(OC)c(OC)c2)C1=O,.,.,.,-3,7,.,.,.
COc1ccc(OCCN2CCN(S(=O)(=O)c3ccccc3C(F)(F)F)CC2)cc1,6,4,-7,41*,-2,-5,0,9
CC(C)N1CCCCC(NC(=O)c2cccc(F)c2)C1=O (stereo not drawn),.,.,.,-22,-25,.,.,.
CC(COc1ccc(C(F)(F)F)cc1)CN1CCC(C(O)(c2ccccc2)c2ccccc2)CC1 (stereo not drawn),.,.,.,8,18,.,.,.
Cn1c(=O)c2c(nc(NC3CCCCC3)n2Cc2ccccc2)n(C)c1=O,2,-25,0,6,-1,0,.,.
CCCC(=O)N1CCC[C@]2(CC[C@H](CCC#N)O2)C1,.,.,.,5,-14,.,.,.
Nn1c(SCC(=O)NC2CCCCC2)nnc1-c1cc(-c2ccc(Cl)cc2)n[nH]1,.,.,.,0,-44,.,.,.
COc1ccc(C(c2ccc(OC)cc2)N2CCN(C(=O)c3noc(C)c3[N+](=O)[O-])CC2)cc1,.,.,.,28,.,.,.,.
COCC1CCN(C(=O)c2cc(COc3cccc4cnccc34)on2)CC1,24,43,24,53*,37,-8,-4,37
SMILES,NCOA1 inh,SRC3 inh,LRH-1 inv ag,COUP-TFII inh,NCOA2 inhibitor,GalR3 antagonist,VP16 Luc counter,NR2F2 inh conf
O=C(Nc1nc2ccccc2[nH]1)c1ccccc1F,50,64*,44,62*,65*,-5,33*,48*
COC(=O)[C@]12C[C@H](CC(=O)N3CCC(c4ccccc4)CC3)C(=O)N(Cc3cccc4ccccc34)C1=C[C@H](COCc1ccccc1)O[C@@H]2C,.,.,.,22,8,.,.,.
COc1ccc(OC)c(S(=O)(=O)N2CCCCC2C(=O)N2CCN(CCO)CC2)c1 (stereo not drawn),.,.,.,-6,-25,.,.,.
CC(COc1ccc(CC#N)cc1)CN1CCC(C(O)(c2ccccc2)c2ccccc2)CC1 (stereo not drawn),.,.,.,-7,27,.,.,.
O=C(NCCc1ccccc1)OCc1cn(-c2cccc(F)c2F)nn1,.,.,.,-13,12,.,.,.
CN(C(=O)c1cccc(NC(=O)Cc2ccc(NC(=O)C3CCCN(C(=O)CCc4ccccc4)C3)cc2)c1)C1CCC1 (stereo not drawn),1,14,17,48*,25,-3,4,27
CC(C)(C)c1ccc(OCCC(=O)OCC(=O)NC2CCS(=O)(=O)C2)cc1 (stereo not drawn),0,14,10,-9,-32,-2,.,.
COc1cc(C=C2CCCC(=Cc3ccc(OCC4CO4)c(OC)c3)C2=O)ccc1OCC1CO1 (stereo not drawn),27,31,-20,69*,12,-4,25*,69*
CC(C)n1cnc2c(Nc3cccc(Cl)c3)nc(NCCCO)nc21,-45,-16,11,19,-41,-5,.,.
Cn1c(=O)c2[nH]c(CCCCc3nc4ccccc4[nH]3)nc2n(C)c1=O,-11,10,-10,-8,-39,-5,.,.
N=c1ccn(Cc2ccc(Cl)c(Cl)c2)cc1,6,3,9,49*,16,1,-6,12
Cc1nn(C)c(C)c1CN(Cc1nc(CCC(C)C)no1)C(C)C,19,19,48,66*,19,92*,3,62*
COc1cccc2c1C(=O)c1c(O)c3c(c(O)c1C2=O)CC(O)(C(=O)CO)CC3OC1CC(N(C)C)C(O)C(C)O1 (stereo not drawn),79*,85*,97*,45*,58*,-4,28*,27
CC(=O)OCCN1c2ccccc2Sc2cnccc21,21,36,-12,37*,37,-3,-5,12
COc1cc(CC(=O)Nc2cccc(S(=O)(=O)N(C)c3ccccc3)c2)cc(OC)c1OC,-1,28,20,39*,8,-2,7,20
COc1ccc(C(=O)N2CCN(C3CCC(c4ccccc4)CC3)CC2)cc1OC (stereo not drawn),-3,-10,-1,41*,22,11,10,18
COC(=O)c1cnn(-c2ccc(Cl)cc2)c1/C=N/NC(N)=S,12,18,21,43*,39,-8,4,25
